# Compound activity deposited in PubChem by National Center for Advancing Translational Sciences (NCATS).
# Compounds with a hit are over-represented: about 12% of the library has one in this group of screens.
# BAZ2B block: qHTS Assay for Inhibitors of BAZ2B; AlphaScreen BAZ2B-H3K14Ac peptide displacement; Potency, µM (top dose mostly 114 µM), most hits filed as inhibitors; actives 4.4% (n = 360,000); AID 504333, 2011; note: nearly all actives have a fitted effect of over 60% in size
#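 Compounds, titrated to a top concentration of 110 uM, were incubated 30 min at room temperature with preformed BAZ2B/acetyl-K14 H3 peptide complex (50 nM each). Proximity signal was measured by AlphaScreen after 20 min with beads.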
# Sfp PPTase inh: qHTS Assay for Inhibitors of Bacillus subtilis Sfp phosphopantetheinyl transferase (PPTase) | 4'-phosphopantetheinyl transferase ffp (Bacillus subtilis), Q9F4F7 | Biochemical Sfp PPTase activity, qHTS | Potency, µM, usual class: inhibitors | actives 3.5% (n = 310,000);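 note: the enzyme is Sfp with the accession as filed and its product quenches rhodamine fluorescence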
#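 After 15 min at room temperature with compound, 15 nM Sfp received 5 uM rhodamine-CoA plus 12.5 uM BHQ-2-ybbR (50 mM Hepes pH 7.6, 10 mM MgCl2). Rate came from the fluorescence difference over 30 min, ex 525/em 598 nm.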
# L3MBTL1 inh: qHTS Assay for the Inhibitors of L3MBTL1. Lethal(3)malignant brain tumor-like protein 1 (Homo sapiens), Q9Y468. AlphaScreen L3MBTL1–H3K9me1 peptide binding. Potency, µM (doses to about 57.1 µM), most hits filed as inhibitors. actives 0.66% (n = 230,000). AID 485360, 2010; note: nearly all actives have a fitted effect of over 60% in size
# Target sequence (Q9Y468 whole entry, looked up): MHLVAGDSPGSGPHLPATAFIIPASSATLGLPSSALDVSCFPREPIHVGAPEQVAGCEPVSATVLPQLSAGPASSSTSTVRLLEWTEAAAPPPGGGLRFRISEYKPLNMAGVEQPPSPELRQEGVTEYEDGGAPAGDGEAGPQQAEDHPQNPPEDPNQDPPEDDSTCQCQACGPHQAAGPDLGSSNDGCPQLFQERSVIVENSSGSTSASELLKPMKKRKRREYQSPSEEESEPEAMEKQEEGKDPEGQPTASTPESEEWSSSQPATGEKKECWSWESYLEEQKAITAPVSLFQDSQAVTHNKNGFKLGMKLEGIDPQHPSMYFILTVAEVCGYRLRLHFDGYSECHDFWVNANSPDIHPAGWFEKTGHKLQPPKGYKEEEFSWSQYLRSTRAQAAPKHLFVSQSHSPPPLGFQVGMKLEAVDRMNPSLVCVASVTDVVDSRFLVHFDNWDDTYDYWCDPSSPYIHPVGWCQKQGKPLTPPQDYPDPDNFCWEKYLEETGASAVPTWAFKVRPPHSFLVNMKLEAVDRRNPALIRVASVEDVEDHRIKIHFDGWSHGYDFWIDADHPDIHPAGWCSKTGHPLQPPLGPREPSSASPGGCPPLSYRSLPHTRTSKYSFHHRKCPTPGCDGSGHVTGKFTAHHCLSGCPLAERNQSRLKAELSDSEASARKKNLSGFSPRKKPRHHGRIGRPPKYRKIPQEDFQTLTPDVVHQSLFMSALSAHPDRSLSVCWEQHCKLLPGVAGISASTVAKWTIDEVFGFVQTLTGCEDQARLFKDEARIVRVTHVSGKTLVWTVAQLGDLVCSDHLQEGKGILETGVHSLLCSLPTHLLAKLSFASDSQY
#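 Displacement of a biotinylated histone H3(1-15) peptide monomethylated at Lys9 (75 nM) from L3MBTL1 (50 nM) was measured by AlphaScreen after a 30 min room-temperature compound incubation; cefsulodin titration served as intraplate control.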
# G9a inh: qHTS Assay for Inhibitors of Histone Lysine Methyltransferase G9a. actives 8.8% (n = 350,000). G9a H3K9 monomethylation, AlphaScreen, 2 h. Potency, µM (titrated, usually from 102 µM), usual class: inhibitors; note: nearly all actives have a fitted effect of over 75% in size
#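 AlphaScreen detection with an anti-monomethyl H3K9 antibody quantified product after a 2 h room-temperature reaction containing 500 nM biotinylated H3K9 peptide, 20 µM SAM and 20 nM enzyme, which had been preincubated 15 min with compound.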
# HP1b binding inh: HTS for Inhibitors of HP1-beta Chromodomain Interactions with Methylated Histone Tails; AlphaScreen HP1-beta / biotin-H3K9me3 peptide binding; Potency, µM (series often up to 114 µM), most hits filed as inhibitors; actives 0.56% (n = 390,000); AID 540317, 2011; note: nearly all actives have a fitted effect of over 70% in size
#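 Compound inhibition of the preformed complex between 50 nM HP1-beta and 50 nM biotinylated H3K9me3 peptide was read by AlphaScreen. Buffer was PBS pH 7.4 with 0.01% Tween-20. Incubations ran 30 min at room temperature, with 10 ug/mL donor/acceptor beads.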
# JMJD2A Tudor: qHTS Assay for Inhibitors of JMJD2A-Tudor Domain; Lysine-specific demethylase 4A (Homo sapiens), O75164; AlphaScreen JMJD2A-Tudor / H3K4me3 peptide binding; Potency, µM (series often up to 114 µM), hits mostly inhibitors; actives 4.4% (n = 390,000); AID 504339, 2011; note: nearly all actives have a fitted effect of over 50% in size
# Numbers stand for hits; i = inactive; ? = inconclusive; nt = no result shown; ! = not active in a repeat; [ ] = dose if it differs, or a comment. Calls come from the whole dose curve; as a rule, active = well fitted curve in the direction sought with a large enough effect; inconclusive = small, poorly fitted or top-dose-only effect, or another doubt; inactive = no such curve, though single readings can be large; an effect the other way counts as inactive or inconclusive.
SMILES,BAZ2B block,Sfp PPTase inh,L3MBTL1 inh,G9a inh,HP1b binding inh,JMJD2A Tudor
Cc1cc(/C=C(\C#N)c2nc3ccccc3[nH]2)c(C)n1C,i,i,i,i,i,i
Cc1ccc(-c2cn3cccnc3n2)cc1NC(=O)Nc1ccc(F)cc1,i,nt,nt,i,i,i
CCOc1cc(/C=C(\C#N)C(=O)Nc2cccc(C(=O)O)c2)ccc1OCc1ccccc1Cl,50µM,?,nt,50µM,i,56µM
CC(=O)Nc1ccc(C)c(NC(=S)Nc2ccc(F)cc2)c1,i,i,i,nt,i,i
CC1(C)Cc2c(ccc3ccccc23)/C(=C/C#N)N1,i,i,i,50µM,i,?
CN(C)c1oc(-c2ccccc2[N+](=O)[O-])nc1C#N,i,10µM,i,7.08µM,?,15.8µM
Cc1ccc(-c2n[nH]c(=S)n2Cc2ccccc2)cc1,i,i,nt,1.6µM,i,40µM
COC(=O)c1ccc(CSc2nc(C(F)(F)F)c3c(c2C#N)CCC3)o1,i,56µM,i,i[0.0925 µM],i,i
CC(C)OCCCNC(=O)CCCn1c(SCC(N)=O)nc2c(sc3ccccc32)c1=O,i,nt,nt,i,i,i
Cc1ccc2c(c1)N(C(=O)N1CCC(C(=O)NCCc3ccc(Cl)cc3)CC1)CC(C)O2 (stereo unspecified),i,nt,nt,i,i,i
CCCCOc1ccc(CNC(=O)CCCN2C(=O)CSc3c2c(C)nn3-c2ccccc2)cc1,i,nt,nt,i,i,i
O=C(O)c1ccc(/C=N/NC(=O)C(O)(c2ccccc2)c2ccccc2)cc1,i,i,nt,?,i,i
Nc1cccc(C2=Nc3cccc4cccc(c34)N2)c1,i,i,i,25µM,i,i
CN1/C(=C\C(=O)CSc2cccc[n+]2[O-])C(C)(C)c2ccccc21,i,16µM,i,10µM,i,i
COc1cccc(-c2nc(SCC(=O)Nc3ccc4c(c3)OCCO4)c(-c3ccc(C)cc3)[nH]2)c1,?,nt,nt,?,i,?
C/C=C1\COC(C(=O)NC)(C(F)(F)F)C=C1C=C1CCCCC1 (stereo unspecified),nt,i,nt,nt,i,i
CC(=O)c1ccc(N2CCN(C(=O)CCCCn3c(=O)[nH]c4ccccc4c3=O)CC2)cc1,i,nt,nt,i,i,i
Cc1ccccc1NC(=O)CSc1nc2ncc(Cl)cc2[nH]1,i,i,nt,?,i,i
O=C(Cc1ccc(Cl)cc1)NC1CC(=O)N(c2ccc3c(c2)OCCO3)C1 (stereo unspecified),i,nt,nt,i,i,i
COc1ccc(CNC(=S)N2CCN(S(=O)(=O)c3cccc(F)c3)CC2)cc1,i,i,nt,nt,i,i
COCCCN1C(=O)C(O)=C(C(=O)c2ccc(C)o2)C1c1cccc(Br)c1 (stereo unspecified),i,i,i,i,i,89.1µM
Cc1ccccc1N1C(=O)c2cc(N)ccc2N/C1=C\F,nt,i,nt,i[12.7 µM],nt,nt
CCCCC1=CC2=C(c3ccco3)C(=O)C(C)(OC(=O)c3ccc(OC)cc3)C(=O)C2=CN1CCc1ccccn1 (stereo unspecified),?,56µM!,nt,i,i,?
COc1ccc(N2CCN(C(=O)Cc3ccc(S(=O)(=O)N4CCOCC4)s3)CC2)cc1,40µM,i,?,45µM,50µM,45µM
C=CCOc1ccc(/C=C2\SC(=Nc3cccnc3)NC2=O)cc1,i,i,i,nt,i,i
SMILES,BAZ2B block,Sfp PPTase inh,L3MBTL1 inh,G9a inh,HP1b binding inh,JMJD2A Tudor
O=C(NCc1nnc(SCC(=O)N2CCN(c3ccccc3)CC2)o1)c1ccc(F)cc1,i,i,nt,79µM,i,i
Oc1ccc(-c2nc3ccccc3s2)c(O)c1,i,i,i,i,i,i
CCn1c(C(=O)NCc2ccccc2)cc2sc(Cl)cc21,i,nt,nt,i,i,i
Cc1ccc(OCC(=O)NC(C)c2ccccc2)cc1 (stereo unspecified),i,i,i,?,i,i
COc1ccc(CNC(=O)C2=C(C)C(=O)OC23CCN(C(C)=O)CC3)cc1,i,nt,nt,i,i,i
CC1CN(c2ncnc3c2oc2ccccc23)CC(C)O1 (stereo unspecified),?,i,i,50µM,i,i
O=C(NNC(=S)Nc1ccc(Br)cc1)c1ccccc1Br,i,i,nt,7.94µM,i,i
COc1ccc(C2C(=O)N(C3CCC(C)CC3)CC(=O)N2CCc2ccccc2)cc1OC (stereo unspecified),i,nt,nt,i,i,i
Nc1nccnc1C(=O)OCC(=O)c1ccc[nH]1,i,nt,?,50µM,i,i
COc1ccccc1N1CCN(CC(=O)Nc2ccc(S(=O)(=O)N3CCCCCC3)cc2)CC1,i,nt,i,i[2.33 µM],i,i
CCOc1ccccc1NC(=O)c1c(NC(=O)c2ccccc2)sc2c1CCCC2,i,nt,nt,i,i,i
Cc1ccc(O)c(NS(=O)(=O)c2cccc3nsnc23)c1,45µM,i,nt,i[2.33 µM],?,?
CCCN(CCC)CCNC(=O)CCC(=O)Nc1ccc2nc(N3CCN(C)CC3)cc(C)c2c1,i,i,nt,?,i,i
CC1=CC(C)(C)Nc2ccc(OC(=O)c3cccnc3)cc21,39.8µM,?,?,44.7µM,i,?
Cn1c(SCC(=O)c2ccccc2)nnc1-c1ccncc1,i,i,?,i,i,i
CCCCN1CN(S(=O)(=O)c2ccc(OC)cc2)c2nc3ccccc3nc21,?,i,nt,35µM,i,i
Cc1ccc(N(CC(=O)Nc2ccc(Br)c(C)c2)S(=O)(=O)c2cccs2)cc1,nt,nt,nt,i,i,i
CC1CCN(S(=O)(=O)c2ccc3c(c2)N(CC(=O)NC(C)c2ccccc2)C(=O)CS3)CC1 (stereo unspecified),i,nt,nt,i,i,i
COc1ccc(CCNc2ccc(C)cc2)cc1,?,i,nt,?,?,40µM
Cc1ccc(-c2csc(NC(=O)CSc3nc4ccccc4c(=O)n3CCCN(C)C)n2)cc1,?,56.2µM,nt,39.8µM,?,44.7µM
CCc1nnc(NC(=O)CSc2nc3[nH]ncc3c(=O)[nH]2)s1,i,i,nt,?,i,i
COc1cc(/C=C/c2nc(C#N)c(NC3CCCCC3)o2)cc(OC)c1OC,?,nt,nt,i,i,i
CCOC(=O)/C=C1\CN(CCC(C)C)S(=O)(=O)c2ccccc21,i,i,i,35µM,i,i
